Reference: PubChem BioAssay
The source made the active and inactive calls.

How the values were obtained:
[1] = binders of probe aFSTL3 on microarray, primary screen, stem cell growth factor project, biochemical, small-molecule microarray, fluorescence 635/667 (AID 1064); details: higher = more signal;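 note: measures binding of the biotinylated anti-FSTL3 antibody to printed compounds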
[2] = binders from COS7 lysate, DM2A8 probe, primary screen, torsin A project, cell lysate, small-molecule microarray, fluorescence 635/667 (AID 1065); details: higher = more signal, COS7 lysate expressing mutant human TOR1A
[3] = binders of probe aFGF2 on microarray, primary screen, stem cell growth factor project, biochemical, small-molecule microarray, fluorescence 635/667 (AID 1067); details: higher = more signal;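 note: measures binding of biotinylated aFGF2 protein to printed compounds on slides; z-score merges feature fluorescence and signal-to-noise across triplicate slides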
[4] = binders of probe aFGF10 on microarray, primary screen, stem cell growth factor project, biochemical, small-molecule microarray, fluorescence 635/667 (AID 1071); details: higher = more signal;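 note: score merges 667 nm spot intensity and signal to noise from triplicate slides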
[5] = biological target: Neurogenic locus notch homolog protein 2 (Homo sapiens) (UniProt Q04721); experiment: Notch2 binders on small-molecule microarrays, primary screen, biochemical, small-molecule microarray, 635 nm fluorescence, stem cell growth factors (AID 1073); details: Notch2 binding, higher = more signal
[6] = biological target: Pro-neuregulin-1, membrane-bound isoform (Homo sapiens) (UniProt Q02297); experiment: NRG1 binders on small-molecule microarrays, primary screen, psychiatric disease protein project, biochemical, small-molecule microarray, fluorescence 635/667 (AID 1075); details: NRG1 binding, 635 nm fluorescence, higher = more signal;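 note: score combines 667 nm spot fluorescence with signal to noise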
Pro-neuregulin-1, membrane-bound isoform (Homo sapiens), sequence (Q02297 whole entry, looked up, the tested form may be a part, canonical isoform): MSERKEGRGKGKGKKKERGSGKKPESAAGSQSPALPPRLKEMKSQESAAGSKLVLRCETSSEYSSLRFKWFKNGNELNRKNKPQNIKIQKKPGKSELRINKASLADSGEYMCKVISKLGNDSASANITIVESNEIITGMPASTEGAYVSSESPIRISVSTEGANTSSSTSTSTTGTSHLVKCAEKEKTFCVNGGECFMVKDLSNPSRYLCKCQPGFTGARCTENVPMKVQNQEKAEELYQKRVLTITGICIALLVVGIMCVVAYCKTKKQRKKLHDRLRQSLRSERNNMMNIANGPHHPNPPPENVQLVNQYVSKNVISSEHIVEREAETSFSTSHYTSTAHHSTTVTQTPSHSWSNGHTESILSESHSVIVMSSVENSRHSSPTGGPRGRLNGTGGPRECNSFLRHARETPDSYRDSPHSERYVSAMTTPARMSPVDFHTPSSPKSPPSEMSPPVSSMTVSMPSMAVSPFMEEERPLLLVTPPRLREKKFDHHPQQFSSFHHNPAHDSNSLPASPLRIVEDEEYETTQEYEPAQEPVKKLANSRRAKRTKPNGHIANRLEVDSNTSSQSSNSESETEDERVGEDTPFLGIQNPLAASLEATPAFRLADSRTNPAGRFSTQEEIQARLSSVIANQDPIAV

[7] = system: Neuregulin-1 EGF-like domain; experiment: binders of neuregulin-1 EGF-like domain, primary screen, biochemical, small-molecule microarray, 635 nm fluorescence (AID 1081); details: small-molecule microarray binding, higher = more signal;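 note: binding of the protein to compounds printed on small-molecule microarray slides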
[8] = FRG1 promoter luciferase signal modulators, primary screen, FRG1 inhibition for FSHD, cell-based, C2C12 myotubes, firefly/Renilla luciferase, luminescence (AID 1084); details: higher = more signal, called active from +8 up or from −8 down
[9] = binders of probe aFST on microarray, primary screen, stem cell growth factor project, biochemical, small-molecule microarray, fluorescence 635/667 (AID 1086); details: higher = more signal;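 note: score merges 667 nm fluorescence with signal-to-noise of each printed compound spot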
[10] = binders of probe aHhip on microarray, primary screen, stem cell growth factor project, biochemical, small-molecule microarray, fluorescence 635/667 (AID 1087); details: higher = more signal;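 note: score merges spot fluorescence at 667nm with spot signal to noise ratio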
[11] = system: PRMT1 (protein arginine N-methyltransferase 1); experiment: PRMT1 binders on small-molecule microarrays, primary screen, biochemical, small-molecule microarray, 635 nm fluorescence (AID 1088); details: small-molecule microarray binding, higher = more signal;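 note: binding of Prmt1 protein to compounds spotted on small-molecule microarray slides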
[12] = yeast growth modulation, basal conditions, primary screen, YJM789 clinical isolate, OD600, 24 h (AID 1089);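 note: growth of clinical yeast isolate S. cerevisiae YJM 789 seeded 1000 cells per well; test concentration not given here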; details: S. cerevisiae YJM789 growth, higher = more signal, called active from +8 up or from −8 down
[13] = fission yeast growth modulation, primary screen, strain 972, OD600, 24 h, no modulator (AID 1090);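 note: basal condition with compound alone and no growth modifier present; test concentration not given here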; details: S. pombe 972 growth, higher = more signal, called active from +8 up or from −8 down
[14] = S. cerevisiae growth modulation with rapamycin, primary screen, strain BY4716, OD600, 96 h (AID 1091); details: higher = more signal, called active from +8 up or from −8 down; note: test concentration not given here
[15] = biological target: Torsin-1A-interacting protein 2 (Homo sapiens) (UniProt Q8NFQ8); experiment: LULL1 binders on small-molecule microarray, primary screen, cell lysate, human LULL1 lysate, 635/667 nm fluorescence (AID 1092); details: hLULL1 lysate binding, 635 nm fluorescence, higher = more signal;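 note: probe is lysate of COS7 cells overexpressing human LULL1; score merges per-feature 667 nm fluorescence with signal-to-noise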
Torsin-1A-interacting protein 2 (Homo sapiens), sequence (Q8NFQ8 whole entry, looked up): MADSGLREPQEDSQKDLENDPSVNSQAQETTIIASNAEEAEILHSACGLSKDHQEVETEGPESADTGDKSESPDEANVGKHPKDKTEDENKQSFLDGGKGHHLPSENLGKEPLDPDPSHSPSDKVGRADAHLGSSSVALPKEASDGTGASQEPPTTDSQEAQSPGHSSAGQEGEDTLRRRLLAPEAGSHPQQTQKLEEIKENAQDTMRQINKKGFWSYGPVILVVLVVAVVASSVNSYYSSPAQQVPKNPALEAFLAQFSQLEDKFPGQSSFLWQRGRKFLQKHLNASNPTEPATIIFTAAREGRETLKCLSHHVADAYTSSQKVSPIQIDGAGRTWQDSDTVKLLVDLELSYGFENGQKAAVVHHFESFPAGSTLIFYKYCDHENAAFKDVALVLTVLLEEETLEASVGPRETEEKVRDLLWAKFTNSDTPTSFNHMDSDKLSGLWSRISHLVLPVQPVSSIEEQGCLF

[16] = E. coli growth modulation, two-sided OD650, primary screen, E. coli filamentation project, strain DRC41, 24 h (AID 1093); details: OD650, 24 h, higher = more signal, called active from +8 up or from −8 down;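 note: MC1000 strain lacking acrAB efflux and sulA so SOS filamentation is blocked; test concentration not given here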
[17] = small-molecule microarray binders of probe aLefty2, primary screen, biochemical, biotinylated probe, 635/667 nm fluorescence (AID 1094); details: higher = more signal;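 note: score merges spot fluorescence near 667 nm with spot signal-to-noise ratio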
[18] = system: Noggin (protein binding on small-molecule microarray); experiment: Noggin binders on small-molecule microarray, primary screen, biochemical, 635/667 nm fluorescence (AID 1095); details: 635 nm fluorescence, higher = more signal;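 note: score merges 667 nm feature fluorescence with signal to noise over triplicate slides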
[19] = biological target: Neurogenic locus notch homolog protein 3 (Homo sapiens) (UniProt Q9UM47); experiment: NOTCH3 binders on small-molecule microarray, primary screen, biochemical, 635/667 nm fluorescence (AID 1096); details: NOTCH3 binding, 635 nm fluorescence, higher = more signal
Neurogenic locus notch homolog protein 3 (Homo sapiens), sequence (Q9UM47 whole entry, looked up): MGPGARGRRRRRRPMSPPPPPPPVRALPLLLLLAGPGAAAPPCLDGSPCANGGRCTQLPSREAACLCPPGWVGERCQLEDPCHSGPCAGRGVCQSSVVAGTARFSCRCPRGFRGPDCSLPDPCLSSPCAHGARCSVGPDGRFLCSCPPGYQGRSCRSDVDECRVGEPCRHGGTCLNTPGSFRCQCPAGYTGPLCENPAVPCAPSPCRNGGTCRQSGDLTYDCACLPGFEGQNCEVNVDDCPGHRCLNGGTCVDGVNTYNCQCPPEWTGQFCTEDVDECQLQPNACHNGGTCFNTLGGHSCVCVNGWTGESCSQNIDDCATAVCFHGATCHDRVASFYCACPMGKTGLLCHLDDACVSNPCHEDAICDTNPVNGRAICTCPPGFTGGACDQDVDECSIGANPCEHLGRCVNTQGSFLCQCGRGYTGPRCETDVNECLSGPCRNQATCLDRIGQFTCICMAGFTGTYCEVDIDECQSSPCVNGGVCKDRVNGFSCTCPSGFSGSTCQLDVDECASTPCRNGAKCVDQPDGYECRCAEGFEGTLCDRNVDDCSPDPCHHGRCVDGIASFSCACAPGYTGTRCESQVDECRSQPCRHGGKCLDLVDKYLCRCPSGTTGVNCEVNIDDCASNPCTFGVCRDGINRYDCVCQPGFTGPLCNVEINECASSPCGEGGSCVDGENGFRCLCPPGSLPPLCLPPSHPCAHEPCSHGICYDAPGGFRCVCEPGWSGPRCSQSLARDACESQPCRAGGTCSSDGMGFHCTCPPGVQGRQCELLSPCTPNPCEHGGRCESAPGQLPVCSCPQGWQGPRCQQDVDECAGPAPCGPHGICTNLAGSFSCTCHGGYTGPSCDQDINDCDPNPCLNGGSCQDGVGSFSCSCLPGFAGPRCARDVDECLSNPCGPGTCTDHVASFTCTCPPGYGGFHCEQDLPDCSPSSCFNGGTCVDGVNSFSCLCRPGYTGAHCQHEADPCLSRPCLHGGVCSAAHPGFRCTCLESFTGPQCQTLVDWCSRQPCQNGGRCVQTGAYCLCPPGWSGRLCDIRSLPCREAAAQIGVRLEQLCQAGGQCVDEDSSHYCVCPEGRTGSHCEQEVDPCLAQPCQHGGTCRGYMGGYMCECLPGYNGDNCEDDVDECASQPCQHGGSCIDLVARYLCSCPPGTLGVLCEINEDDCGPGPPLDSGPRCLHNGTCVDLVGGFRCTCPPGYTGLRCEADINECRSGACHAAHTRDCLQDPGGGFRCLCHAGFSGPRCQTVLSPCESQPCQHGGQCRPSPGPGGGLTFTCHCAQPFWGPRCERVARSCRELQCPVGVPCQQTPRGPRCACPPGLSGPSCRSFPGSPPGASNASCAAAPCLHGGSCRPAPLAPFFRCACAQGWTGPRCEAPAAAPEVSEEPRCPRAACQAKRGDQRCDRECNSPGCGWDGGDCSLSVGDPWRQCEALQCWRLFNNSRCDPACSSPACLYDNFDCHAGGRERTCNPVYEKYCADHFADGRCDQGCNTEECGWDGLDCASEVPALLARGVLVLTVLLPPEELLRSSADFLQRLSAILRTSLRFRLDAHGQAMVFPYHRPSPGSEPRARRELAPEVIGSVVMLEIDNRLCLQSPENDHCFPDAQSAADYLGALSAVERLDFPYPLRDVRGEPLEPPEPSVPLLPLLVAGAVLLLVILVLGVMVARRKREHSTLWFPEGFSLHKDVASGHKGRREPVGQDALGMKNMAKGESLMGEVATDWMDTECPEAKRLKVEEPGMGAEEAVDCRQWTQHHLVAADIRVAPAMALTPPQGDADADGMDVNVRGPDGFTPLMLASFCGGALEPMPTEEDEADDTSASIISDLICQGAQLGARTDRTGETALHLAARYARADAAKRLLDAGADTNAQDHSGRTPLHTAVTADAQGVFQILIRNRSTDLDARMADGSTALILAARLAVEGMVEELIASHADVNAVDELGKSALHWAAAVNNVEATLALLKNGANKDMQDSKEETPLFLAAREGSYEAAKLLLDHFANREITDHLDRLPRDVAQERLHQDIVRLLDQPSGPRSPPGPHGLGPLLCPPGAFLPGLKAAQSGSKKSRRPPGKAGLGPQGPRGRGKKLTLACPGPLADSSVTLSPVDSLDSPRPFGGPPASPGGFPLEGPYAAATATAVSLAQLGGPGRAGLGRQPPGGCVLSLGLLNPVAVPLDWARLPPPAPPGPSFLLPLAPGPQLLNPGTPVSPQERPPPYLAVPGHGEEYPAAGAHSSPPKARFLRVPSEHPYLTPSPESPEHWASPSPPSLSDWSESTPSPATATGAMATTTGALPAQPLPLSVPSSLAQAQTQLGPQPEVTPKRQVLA

[20] = small-molecule microarray binders of probe aEGFR, primary screen, biochemical, biotinylated probe, 635/667 nm fluorescence (AID 1097); details: higher = more signal;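 note: probe is a biotinylated anti-EGFR antibody binding compounds printed on slides; score combines fluorescence near 667 nm and signal to noise of each spot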

Compound	composite z-score [1]	composite z-score [2]	composite z-score [3]	composite z-score [4]	composite z-score [5]	composite z-score [6]	composite z-score [7]	z-score [8]	composite z-score [9]	composite z-score [10]	composite z-score [11]	z-score [12]	z-score [13]	z-score [14]	composite z-score [15]	z-score [16]	composite z-score [17]	composite z-score [18]	composite z-score [19]	composite z-score [20]
COC(=O)C(CC#Cc1ccc2c(c1)[C@]1(C(=O)N2)[C@H](c2ccc(O)cc2)N2[C@H](c3ccccc3)[C@H](c3ccccc3)OC(=O)[C@H]2[C@@H]1C(=O)N1CCCCCCC1)C(=O)OC	3.08	0.716	0.61	0.156	1.08	1.19	1.19	-0.546 (inactive)	2.44	0.17	1.53	-1.87 (inactive)	-1.29 (inactive)	-0.939 (inactive)	4.02	0.88 (inactive)	1.5	1.91	1.14	0.804
COC(=O)[C@@]1(Cc2ccc(OC)cc2)[C@H]2c3cc(C(=O)N4CCCC4)n(Cc4ccc(OC(F)(F)F)cc4)c3C[C@H]2CN1C(=O)c1ccccc1	0.572	-1.05	0.225	0.703	1.74	1.39	0.283	0.612 (inactive)	1.28	0.113	-1.02	0.59 (inactive)	1.74 (inactive)	3.21 (inactive)	0.0202	-0.376 (inactive)	0.412	-0.442	0.75	0.343
CC(C)OC(=O)CC(=O)CC(O)c1ccc([N+](=O)[O-])cc1 (stereo not given)	0.231	0.219	0.0033	0.307	0.795	0.0916	0.438	0.719 (inactive)	0.0731	-0.123	0.65	-0.0857 (inactive)	-0.26 (inactive)	-0.34 (inactive)	1.27	-0.215 (inactive)	0.0416	-0.0624	0.422	-0.213
[N-]=[N+]=NCc1ccccc1[C@@H]1OC(c2ccc(OCCCO)cc2)=N[C@]1(Cc1ccccc1N=[N+]=[N-])C(=O)NCCN1CCOCC1	-0.0579	0.909	0.088	0.828	1.56	1.19	1.25	0.982 (inactive)	1.11	-0.213	1.55	-0.563 (inactive)	-4.92 (inactive)	-0.889 (inactive)	3.26	0.118 (inactive)	0.0814	1.6	1.05	0.0809
COC(=O)[C@@]1(Cc2ccc(OC)cc2)[C@H]2c3cc(C(=O)N4CCCC4)n(Cc4ccc(S(C)(=O)=O)cc4)c3C[C@H]2CN1C(=O)c1ccccc1	0.438	-0.208	0.296	0.587	1.59	2.07	1.31	0.862 (inactive)	1.25	0.0053	-0.42	-0.288 (inactive)	0.868 (inactive)	1.16 (inactive)	3	-0.247 (inactive)	0.205	0.419	1.02	0.297
CN1C(=O)C2C=CC(C(O)c3cc(C(F)(F)F)cc(C(F)(F)F)c3)N(NC(=O)OC(C)(C)C)C2C1=O (stereo not given)	0.153	0.324	-0.0169	0.577	1.67	2.01	1.03	1.07 (inactive)	1.52	-0.0296	1.56	-0.403 (inactive)	-0.983 (inactive)	-0.314 (inactive)	3.61	-0.0262 (inactive)	0.322	0.421	0.995	0.0169
CN1C(=O)[C@@]2(Cc3ccccc3)N=C(c3ccc(OCCCO)cc3)O[C@H]2c2ccccc21	0.331	0.295	0.0175	0.261	0.921	0.501	1.21	-2.02 (inactive)	0.511	-0.156	1.56	-1.28 (inactive)	-4.11 (inactive)	0.843 (inactive)	2.94	0.291 (inactive)	0.109	0.955	1	-0.0982
COc1cc(NN2C(C(O)c3cc(OC)c(OC)c(OC)c3)C=CC3C(=O)N(c4ccccc4)C(=O)C32)cc(OC)c1OC (stereo not given)	0.457	0.512	0.432	1.09	1.57	1.79	1.38	0.997 (inactive)	0.669	-0.0631	1.51	0.613 (inactive)	0.712 (inactive)	0.219 (inactive)	2.93	-1.94 (inactive)	0.688	1.34	1.02	0.139
CC(C)CCC[C@@H](C)[C@H]1CC[C@@]2(C)C3=C(CC[C@]12C)[C@@]1(C)CC[C@H](OC(=O)c2ccccc2)C(C)(C)C1CC3 (stereo not given in full)	-0.438	0.299	-0.0916	0.157	0.474	0.0304	-0.0239	-0.374 (inactive)	0.526	0.93	-0.0528	-1.9 (inactive)	-0.547 (inactive)	-0.568 (inactive)	-0.11	1.59 (inactive)	-0.193	0.559	0.316	-0.0828
